Results as given in PubChem BioAssay (NCI).
Several values for one entry are separate records, joined by “and”; a condition that tells them apart may be missing. Equal entries are not always repeated. The panel holds about 83,000 compounds, 20% with a hit somewhere; the sample as a whole holds those more often.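 Negative percent growth values reflect cell death: -40 means 40% of the cells present at the start died, and -100 means all died.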 Activity calls are given as the source filed them. Rule for the calls: active = growth percent below 10; inactive = the rest.

Legend:
Assay in all cases: NCI-60 one-dose screen, 48 h (100 = growth as untreated, 0 = no growth, -100 = all killed)
SK-MEL-2 melanoma = details: 10 µM unless noted
EKVX NSCLC = details: 10 µM unless noted
SN12C renal = details: 10 µM unless noted
UO-31 renal = details: 10 µM unless noted
TK-10 renal = tested on: TK-10 renal
ACHN renal = details: 10 µM unless noted
CAKI-1 renal = details: 10 µM unless noted
A498 renal = details: 10 µM unless noted
CCRF-CEM leukemia = details: 10 µM unless noted
MOLT-4 leukemia = details: 10 µM unless noted
SR leukemia = details: 10 µM unless noted
RPMI-8226 leukemia = details: 10 µM unless noted
OVCAR-8 ovarian = details: 10 µM unless noted
OVCAR-5 ovarian = details: 10 µM unless noted
OVCAR-4 ovarian = details: 10 µM unless noted
SK-OV-3 ovarian = details: 10 µM unless noted
IGROV1 ovarian = details: 10 µM unless noted
OVCAR-3 ovarian = details: 10 µM unless noted
HS 578T breast = details: 10 µM unless noted
NCI/ADR-RES ovarian = details: 10 µM unless noted

Measured: growth

OC1CCCN(Cc2ccccc2)C1 (stereo unspecified)
inactive: SK-MEL-2 melanoma 115% | EKVX NSCLC 116% | SN12C renal 98.5% | UO-31 renal 88.5% | TK-10 renal; 10 µM unless noted 97.4% | ACHN renal 106% | CAKI-1 renal 105% | A498 renal 96.2% | CCRF-CEM leukemia 98.4% | MOLT-4 leukemia 92.5% | SR leukemia 88.6% | RPMI-8226 leukemia 90.5% | OVCAR-8 ovarian 105% | OVCAR-5 ovarian 108% | OVCAR-4 ovarian 129% | SK-OV-3 ovarian 99.7% | IGROV1 ovarian 112% | OVCAR-3 ovarian 113% | HS 578T breast 118%

COc1cc([C@@H]2c3cc4c(cc3[C@H](O)[C@H]3COC(=O)[C@@H]23)OCO4)cc(OC)c1OC
22.9% (inactive) and 8.72% (active): CAKI-1 renal
17.4% (inactive) and 0.767% (active): CCRF-CEM leukemia
29% (inactive) and -49.9% (active): OVCAR-3 ovarian
13.5% (inactive) and 4.58% (active): MOLT-4 leukemia
33% (inactive) and 3.05% (active): SK-OV-3 ovarian
inactive: EKVX NSCLC 28.6% and 35.4% | SN12C renal 20.6% and 33% | UO-31 renal 23.3% and 36.9% | TK-10 renal; 10 µM unless noted 21.1% and 69.2% | ACHN renal 25.2% and 31.8% | OVCAR-8 ovarian 11.5% and 18.9% | OVCAR-5 ovarian 24.3% and 30.4% | OVCAR-4 ovarian 34.2% and 35.6%
active: SK-MEL-2 melanoma -23.7% | A498 renal -5.77% and -29.6% | SR leukemia 6.02% and -8.59% | IGROV1 ovarian -2.37% and -41.6% | HS 578T breast -47.7% | NCI/ADR-RES ovarian 5.58% and -30.9%
25.8% (inactive) and -19.7% (active): RPMI-8226 leukemia

O=c1[nH]c(=S)[nH]n1C(=S)n1[nH]c(=S)[nH]c1=O
inactive: SK-MEL-2 melanoma 106% | EKVX NSCLC 105% | SN12C renal 101% | UO-31 renal 80.5% | TK-10 renal; 10 µM unless noted 106% | ACHN renal 99.3% | CAKI-1 renal 94.8% | A498 renal 109% | CCRF-CEM leukemia 93.6% | MOLT-4 leukemia 112% | SR leukemia 99.7% | RPMI-8226 leukemia 99% | OVCAR-8 ovarian 101% | OVCAR-5 ovarian 105% | OVCAR-4 ovarian 112% | SK-OV-3 ovarian 109% | IGROV1 ovarian 101% | OVCAR-3 ovarian 110% | HS 578T breast 98.5%

Nc1ccc(Cl)c(S(=O)(=O)O)c1
inactive: SK-MEL-2 melanoma 88.2% | EKVX NSCLC 106% | SN12C renal 96.6% | UO-31 renal 77.9% | TK-10 renal; 10 µM unless noted 98.5% | ACHN renal 97.2% | CAKI-1 renal 95.2% | A498 renal 84% | CCRF-CEM leukemia 106% | MOLT-4 leukemia 109% | SR leukemia 103% | RPMI-8226 leukemia 111% | OVCAR-8 ovarian 93.3% | OVCAR-5 ovarian 95.7% | OVCAR-4 ovarian 106% | SK-OV-3 ovarian 99.5% | IGROV1 ovarian 102% | OVCAR-3 ovarian 101% | HS 578T breast 98.8% | NCI/ADR-RES ovarian 103%

CCN(CC)C(=S)SCCO
inactive: SK-MEL-2 melanoma 105% | EKVX NSCLC 106% | SN12C renal 105% | UO-31 renal 93.8% | TK-10 renal; 10 µM unless noted 86% | ACHN renal 111% | CAKI-1 renal 107% | A498 renal 75.6% | CCRF-CEM leukemia 100% | MOLT-4 leukemia 96.6% | SR leukemia 92.5% | RPMI-8226 leukemia 99.5% | OVCAR-8 ovarian 103% | OVCAR-5 ovarian 110% | OVCAR-4 ovarian 113% | SK-OV-3 ovarian 111% | IGROV1 ovarian 107% | OVCAR-3 ovarian 106% | HS 578T breast 103%

CCC/C(=N/NC(N)=O)c1ccco1
inactive: SK-MEL-2 melanoma 94.8% | EKVX NSCLC 89.7% | SN12C renal 93% | UO-31 renal 90.6% | TK-10 renal; 10 µM unless noted 88.3% | ACHN renal 94.9% | CAKI-1 renal 92.7% | A498 renal 68.1% | CCRF-CEM leukemia 97.8% | MOLT-4 leukemia 80.3% | SR leukemia 96.1% | RPMI-8226 leukemia 95.2% | OVCAR-8 ovarian 98% | OVCAR-5 ovarian 91.2% | OVCAR-4 ovarian 102% | SK-OV-3 ovarian 91.6% | IGROV1 ovarian 104% | OVCAR-3 ovarian 117% | HS 578T breast 97.5% | NCI/ADR-RES ovarian 100%

Nc1nc(=S)c2[nH]cnc2[nH]1
-20.3% (active) and 11.4% (inactive): OVCAR-3 ovarian
4.02% (active) and 14.2% (inactive): CAKI-1 renal
active: TK-10 renal; 250 µM -17% and -85.4% | CCRF-CEM leukemia 7.32% and 0.0411% | SR leukemia 5.87% and 0.643% | RPMI-8226 leukemia 1.54% and -23.5% | OVCAR-5 ovarian -30.1% | SK-OV-3 ovarian 5.43% and 6.69%
inactive: SK-MEL-2 melanoma 29.7% and 42.5% | EKVX NSCLC 44.6% and 36.6% | SN12C renal 29.5% and 29.9% | UO-31 renal 16.4% and 28.5% | TK-10 renal; 10 µM 10.3% and 31.3% | ACHN renal 18.7% and 20.5% | A498 renal 32% | OVCAR-8 ovarian 12% | OVCAR-4 ovarian 25.1% and 44% | IGROV1 ovarian 27.3% and 36.7%
10.1% (inactive) and 0.426% (active): MOLT-4 leukemia
18.2% (inactive) and -50.1% (active): NCI/ADR-RES ovarian

CCOC(=O)CN1CCC(C(=O)OCC)CC1
inactive: SK-MEL-2 melanoma 111% | EKVX NSCLC 127% | SN12C renal 99.7% | UO-31 renal 94.9% | TK-10 renal; 10 µM unless noted 106% | ACHN renal 111% | CAKI-1 renal 116% | A498 renal 91.5% | CCRF-CEM leukemia 89.5% | MOLT-4 leukemia 106% | SR leukemia 124% | RPMI-8226 leukemia 95.8% | OVCAR-8 ovarian 106% | OVCAR-5 ovarian 104% | OVCAR-4 ovarian 108% | SK-OV-3 ovarian 99.1% | IGROV1 ovarian 122% | OVCAR-3 ovarian 117% | HS 578T breast 106%

N#Cc1c[nH]n2ccnc12
inactive: SK-MEL-2 melanoma 105% | EKVX NSCLC 90.3% | SN12C renal 99.8% | UO-31 renal 94.7% | TK-10 renal; 10 µM unless noted 103% | ACHN renal 112% | CAKI-1 renal 104% | A498 renal 117% | CCRF-CEM leukemia 109% | MOLT-4 leukemia 109% | SR leukemia 120% | RPMI-8226 leukemia 112% | OVCAR-8 ovarian 98.2% | OVCAR-5 ovarian 107% | OVCAR-4 ovarian 118% | SK-OV-3 ovarian 95.3% | IGROV1 ovarian 93.1% | OVCAR-3 ovarian 110% | HS 578T breast 117% | NCI/ADR-RES ovarian 105%

COC(=O)c1ccccc1Cl
inactive: SK-MEL-2 melanoma 108% | EKVX NSCLC 99.9% | SN12C renal 105% | UO-31 renal 93.8% | TK-10 renal; 10 µM unless noted 97.1% | ACHN renal 106% | CAKI-1 renal 99.6% | A498 renal 88.8% | CCRF-CEM leukemia 100% | MOLT-4 leukemia 105% | SR leukemia 96.4% | RPMI-8226 leukemia 113% | OVCAR-8 ovarian 102% | OVCAR-5 ovarian 106% | OVCAR-4 ovarian 103% | SK-OV-3 ovarian 105% | IGROV1 ovarian 105% | OVCAR-3 ovarian 105%

O=C(c1ccccc1)C1(Br)CCCCC1
inactive: SK-MEL-2 melanoma 104% | EKVX NSCLC 87.3% | SN12C renal 93.6% | UO-31 renal 82.2% | TK-10 renal; 10 µM unless noted 103% | ACHN renal 100% | CAKI-1 renal 89% | A498 renal 102% | CCRF-CEM leukemia 97.5% | MOLT-4 leukemia 103% | SR leukemia 149% | RPMI-8226 leukemia 98.9% | OVCAR-8 ovarian 103% | OVCAR-5 ovarian 97% | OVCAR-4 ovarian 105% | SK-OV-3 ovarian 108% | IGROV1 ovarian 97.2% | OVCAR-3 ovarian 112% | HS 578T breast 97.3% | NCI/ADR-RES ovarian 91.5%

COC(=O)c1nc(=S)[nH]c(C(=O)OC)c1C(=O)c1ccc(OC)cc1
inactive: SK-MEL-2 melanoma 104% | EKVX NSCLC 107% | SN12C renal 98.5% | UO-31 renal 86.8% | TK-10 renal; 10 µM unless noted 110% | ACHN renal 105% | CAKI-1 renal 94.5% | A498 renal 116% | CCRF-CEM leukemia 101% | MOLT-4 leukemia 107% | SR leukemia 105% | RPMI-8226 leukemia 111% | OVCAR-8 ovarian 109% | OVCAR-5 ovarian 103% | OVCAR-4 ovarian 112% | SK-OV-3 ovarian 149% | IGROV1 ovarian 99.9% | OVCAR-3 ovarian 119%

COc1cc(NCCCCCCCNC(C)C)c2nccc(C)c2c1
inactive: SK-MEL-2 melanoma 103% and 126% | EKVX NSCLC 82.9% and 50.6% | SN12C renal 78% and 61.7% | UO-31 renal 38.4% and 47.1% | TK-10 renal; 10 µM unless noted 90.3% and 67.6% | ACHN renal 91.8% and 67.3% | CAKI-1 renal 87.7% and 45.5% | A498 renal 80.5% and 49.2% | CCRF-CEM leukemia 92.7% | MOLT-4 leukemia 80% | SR leukemia 80.1% and 36.1% | RPMI-8226 leukemia 81.1% and 92.7% | OVCAR-8 ovarian 86.4% and 89.7% | OVCAR-5 ovarian 88.3% and 96.9% | OVCAR-4 ovarian 15.8% | SK-OV-3 ovarian 93.8% and 72.9% | IGROV1 ovarian 82.3% and 85.9% | OVCAR-3 ovarian 22.8% and 26.4% | HS 578T breast 95% and 68.8% | NCI/ADR-RES ovarian 88.1% and 84.6%

OCCS
inactive: SK-MEL-2 melanoma 108% | EKVX NSCLC 98.8% | SN12C renal 107% | UO-31 renal 98% | TK-10 renal; 10 µM unless noted 84.7% | ACHN renal 111% | CAKI-1 renal 105% | A498 renal 66.4% | CCRF-CEM leukemia 100% | MOLT-4 leukemia 92.2% | SR leukemia 90.5% | RPMI-8226 leukemia 104% | OVCAR-8 ovarian 103% | OVCAR-5 ovarian 104% | OVCAR-4 ovarian 101% | SK-OV-3 ovarian 101% | IGROV1 ovarian 110% | OVCAR-3 ovarian 105% | HS 578T breast 106% | NCI/ADR-RES ovarian 102%

CC(C)(C)OC(=O)NCCc1ccc(N)cc1
inactive: SK-MEL-2 melanoma 86.1% | EKVX NSCLC 101% | SN12C renal 91.8% | UO-31 renal 72% | TK-10 renal; 10 µM unless noted 92.7% | ACHN renal 105% | CAKI-1 renal 98.2% | A498 renal 92.5% | CCRF-CEM leukemia 85.5% | MOLT-4 leukemia 92.8% | SR leukemia 99.5% | RPMI-8226 leukemia 91.4% | OVCAR-8 ovarian 104% | OVCAR-5 ovarian 111% | OVCAR-4 ovarian 98.8% | SK-OV-3 ovarian 101% | IGROV1 ovarian 104% | OVCAR-3 ovarian 106% | NCI/ADR-RES ovarian 99.2%
